Here are results for 36 compounds from PubChem BioAssay AID489012 (National Center for Advancing Translational Sciences (NCATS), 2010).

SMILES strings stand for the structures. Results filed as inconclusive are left out. Entries that show only a call come without a potency. Activity calls are given as the source filed them. The call rests on the fitted dose curve; in most records, active means well fitted activation curve with a large enough effect; inconclusive means small, poorly fitted or top-dose-only effect; inactive means no such curve, though single readings can be large or run the other way.
Potency means the concentration at half of the fitted maximal effect.

The target in this assay is Relaxin receptor 1 (Homo sapiens) (UniProt Q9HBX9). Kind of assay: qHTS Assay for Agonists of the Relaxin Receptor RXFP1: RXFP1 Hit Validation. Further: nearly all actives have a fitted effect of over 65% in size.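 On activation: cAMP rise lowers the TR-FRET signal in lysed cells with PDE4 inhibitor present.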 Particulars: HEK293T-RXFP1 cAMP TR-FRET, 30 min; series mostly up to 115 µM.
Relaxin receptor 1 (Homo sapiens), sequence (Q9HBX9 whole entry, looked up): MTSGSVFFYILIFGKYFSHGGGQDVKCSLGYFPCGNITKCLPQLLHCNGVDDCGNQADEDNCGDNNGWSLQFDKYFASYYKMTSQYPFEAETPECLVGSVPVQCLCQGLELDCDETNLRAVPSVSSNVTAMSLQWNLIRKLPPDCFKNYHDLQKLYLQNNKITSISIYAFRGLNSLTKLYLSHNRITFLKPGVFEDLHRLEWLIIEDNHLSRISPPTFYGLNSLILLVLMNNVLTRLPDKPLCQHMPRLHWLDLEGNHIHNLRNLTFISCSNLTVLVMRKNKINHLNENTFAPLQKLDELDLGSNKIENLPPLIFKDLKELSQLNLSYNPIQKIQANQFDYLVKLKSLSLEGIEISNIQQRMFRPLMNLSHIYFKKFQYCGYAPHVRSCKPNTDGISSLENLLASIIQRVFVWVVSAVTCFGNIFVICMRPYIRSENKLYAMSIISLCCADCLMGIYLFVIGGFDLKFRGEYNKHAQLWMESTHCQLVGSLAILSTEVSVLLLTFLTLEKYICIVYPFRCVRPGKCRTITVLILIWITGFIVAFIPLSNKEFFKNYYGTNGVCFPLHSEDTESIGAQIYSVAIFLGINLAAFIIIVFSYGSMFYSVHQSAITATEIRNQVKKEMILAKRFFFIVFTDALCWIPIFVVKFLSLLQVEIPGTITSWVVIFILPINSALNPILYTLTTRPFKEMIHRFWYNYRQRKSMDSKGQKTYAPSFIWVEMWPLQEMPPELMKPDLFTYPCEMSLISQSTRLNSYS
Regarding `O=C(Nc1ccccc1C(=O)Nc1ccc(F)cc1)c1ccco1`, the Potency result is “inactive”. As for `COc1cccc(CNC(=O)c2ccc(CS(=O)Cc3ccc(C)cc3)o2)c1` (stereo unspecified), the Potency result was “inactive”.

On to `Cc1cc(C)c(C(=O)CSc2n[nH]c(=O)n2C2CC2)cc1C`, for which the Potency entry is “inactive”. Consider `COc1ccc(Nc2ncc(C#N)c(N)n2)c(OC)c1`, for which the Potency entry is “inactive”. The value for `c1ccc(COn2nnc3ccccc32)c(COn2nnc3ccccc32)c1` was “inactive”; that for `O=C(NCCOC(=O)c1ccc([N+](=O)[O-])cc1)c1cccnc1` was “inactive”; that for `COC(=O)CCNC(=O)Cn1cnc2sc3c(c2c1=O)CCCC3` was “inactive”.

`COc1ccc(Cl)cc1-c1n[nH]c(=S)o1`: the Potency is 6.15 µM (active).

In the case of `Brc1ccc2ncnc(NCc3cccnc3)c2c1`, the Potency was 38.9 µM (active). The value for `CCCc1nc(SCC(=O)NCC2CCCO2)c2c(=O)n(C)c(=O)n(C)c2n1` (stereo unspecified) was “inactive”; that for `COc1ccc(S(=O)(=O)Nc2ccccn2)c(C)c1C` was “inactive”.

`N#Cc1c(N)nc(SCC(=O)C23CC4CC(CC(C4)C2)C3)c(C#N)c1-c1ccc(Cl)cc1`: the Potency was 9.74 µM (active).

`O=C(CN1C(=O)c2cccc3cccc(c23)C1=O)NCCN1CCOCC1`: the Potency result is “inactive”. The value for `COc1cc(Cl)c(C)cc1NC(=O)c1ccc2c(c1)OCO2` was “inactive”; that for `CCOC(=O)c1sc(NC(=O)CCc2ccc(OC)cc2)nc1C` was 15.4 µM (active). The value for `C=C[C@@]1(C)CC(=O)[C@]2(O)[C@@]3(C)[C@@H](O)CCC(C)(C)[C@@H]3[C@H](O)[C@H](OC(C)=O)[C@@]2(C)O1` was 0.0388 µM (active); that for `O=C(Nc1ccccc1C(=O)NC1CCCCC1)c1ccco1` was “inactive”. The value for `COc1cccc(C(=O)CSc2nnc(-c3cc(OC)cc(OC)c3)o2)c1` was 13.8 µM (active).

As to `Cc1ccc2[nH]c3c(=S)nc[nH]c3c2c1`, the Potency was 3.88 µM (active). For `CCOC(=O)/C(C#N)=C/c1c(N2CCN(CC)CC2)nc2c(C)cccn2c1=O`, the Potency result is “inactive”. In the case of `COc1ccc(C(=O)Nc2ccc(S(=O)(=O)Nc3onc(C)c3C)cc2)c(OC)c1`, the Potency was 5.95 µM (active).

For `O=C(O)c1ccc(N=C2NC(=O)C(CO)(CO)S2)cc1`, the Potency entry is “inactive”. On to `CC(C(=O)Nc1cccnc1)n1cc([N+](=O)[O-])cn1` (stereo unspecified), for which the Potency entry is “inactive”.

Take `CN(Cc1ccccc1)C(=O)c1ccccc1NC(=O)c1ccco1`: the Potency entry is “inactive”.

With `CN(CC(=O)Nc1ccccc1Cl)C(=O)COC(=O)Cc1c(F)cccc1Cl`, the Potency result is “inactive”. The value for `Cc1cccn2c(=O)c(/C=C3\SC(=S)NC3=O)c(NCCCN3CCOCC3)nc12` was 7.74 µM (active). Next, `O=C(Nc1ccccc1C(=O)N1CCCCC1)c1ccco1`: “inactive”; `Cc1ccccc1NC(=O)c1ccccc1NC(=O)c1ccco1`: “inactive”; `COC(=O)[C@@H]1C[C@@]2(O)[C@H](O)[C@H](O)[C@H](O)C[C@H]2N1Cc1cc(F)ccc1F`: “inactive”. Next, `CCN(CC)C(=O)c1cc(Cl)ccc1NC(=O)c1ccco1`: “inactive”; `Cc1c(C(=O)NNc2cc(=O)n(C)c(=O)n2C)cccc1[N+](=O)[O-]`: “inactive”. As to `O=C(O)c1ccc(CN2C(=O)c3ccc(C(=O)O)cc3C2=O)cc1`, the Potency result was “inactive”. Next, `O=C(O)CCNc1ccc(NCCC(=O)O)c2c1C(=O)c1ccccc1C2=O`: “inactive”. The value for `CC(C)C(=O)Nc1ccc(Nc2ccccc2)cc1` was “inactive”; that for `COCCNC(=O)NC(=O)COC(=O)C12CC3CC(CC(NC(C)=O)(C3)C1)C2` was “inactive”; that for `CCOP1(=O)OCC2OC(n3cnc4c(N)ncnc43)C(O)C2O1` (stereo unspecified) was 6.91 µM (active).
